For 40 compounds, outcome and activity change, negative = cytotoxicity results are on record in PubChem BioAssay (Tox21).

Records with an inconclusive call do not appear. Values without a mark were called inactive. Calls of active or inactive are those of the source. Calls follow the shape of the full dose curve.
% is scaled to controls: 0 for no effect and ±100 for the full control effect.

This test can be described thus: qHTS assay to identify small molecule agonists of the progesterone receptor (PR) signaling pathway - cell viability counter screen (AID 1346799). Also: nearly all actives have a fitted effect of over 45% in size. The note with it: PR-UAS-bla HEK293T viability, CellTiter-Glo luminescence, 16 h; series mostly up to 92.4 µM. From the text:
National Center for Advancing Translational Sciences [NCATS]
NIH Chemical Genomics Center [NCGC]
U.S. Environmental Protection Agency [EPA]
National Institutes of Environmental Health Sciences [NIEHS]
National Toxicology Program [NTP]
U.S. Food and Drug Administration [FDA]
Progesterone receptor (PR), a nuclear hormone receptor, plays an important role in development, metabolic homeostasis and reproduction. It is activated by the steroid hormone progesterone. Endocrine disrupting chemicals (EDCs) and their interactions with steroid hormone receptors like PR causes disruption of normal endocrine function. To identify the compounds that stimulate PR signaling, a PR-UAS-bla GripTite cell line i.e. PR-UAS-bla HEK293T (Invitrogen, Carlsbad, CA, USA) containing a beta-lactamase reporter gene under the control of an UAS response element was used to screen Tox21 10K compound library. The cytotoxicity of the Tox21 compound library against the PR-bla cell line was tested in parallel by measuring the cell viability using CellTiter-Glo assay in the same wells.
Tox21 Assay Protocol Summary:
PR-UAS-bla HEK293T cells were dispensed at 3,000 cells/5 uL of assay medium containing 2% charcoal stripped FBS per well into black wall/clear-bottom 1536-well plates using a Multidrop Combi (ThermoFisher Scientific, Waltham, MA) dispenser. After the assay plates were incubated at a 37C and 5% CO2 for 6 hr, 23 nL of compounds dissolved in DMSO, positive controls or DMSO only was transferred to the assay plate by a Pintool station (Kalypsys, San Diego, CA). The plates were incubated at 37C and 5% CO2 for 16 hr. Then 1 uL of LiveBLAzer B/G FRET substrate was added using a Flying Reagent Dispenser (FRD, Aurora Discovery, San Diego, CA), the plates were incubated at room temperature for 2 hours, and fluorescence intensity was measured by an Envision plate reader (PerkinElmer, Shelton, CT). For cell viability readout that measures cytotoxicity, 4 uL/well of CellTiter-Glo reagent was added into the assay plates using a FRD. After 30 min incubation at room temperature, the luminescence intensity in the plates was measured using a ViewLux (PerkinElmer) plate reader.
On the technique in general: Quantitative high-throughput screening tests each substance at several concentrations.
Regarding `O=C(Cn1ccnc1[N+](=O)[O-])NCc1ccccc1`, the outcome was inactive.
Still for that read-out and setting: as for `Cc1c(N)cccc1Cl`, the entry is “inactive”.
The same measure, in the same setting: next, `Cc1c(C(=O)c2c[nH]n(C)c2=O)ccc(S(C)(=O)=O)c1C1=NOCC1`: “inactive”.
Regarding `C/C=C(\C)C(C)=O`, the compound was called inactive.
Still for that read-out and setting: as for `C=CCCCC`, the entry is “inactive”; as for `CC(=O)O[C@H]1C[C@@H]2CC[C@@]1(C)C2(C)C`, “inactive”.
The same measure, in the same setting: next, `Cn1c(=O)c2c(ncn2CCO)n(C)c1=O`: “inactive”.
As for `CCCCCC(C)O` (stereo not given), the call was inactive.
For the compound `CC1=C(C(=O)O)N2C(=O)[C@@H](NC(=O)[C@H](N)c3ccccc3)[C@H]2SC1`, the result was inactive.
On the same count and under the same terms, next, `CC1CCc2c(N3CCC(O)CC3)c(F)cc3c(=O)c(C(=O)O)cn1c23` (stereo not given): “inactive”; `CCCC(CC)c1ccccc1` (stereo not given): “inactive”.
On the same count and under the same terms, as for `N#Cc1ccccc1O`, the entry is “inactive”; as for `CCCCCCCCCOC(=O)CCCCC(=O)OCCCCCCC`, “inactive”.
Turning to `N[C@@H](Cc1ccc(O)cc1)C(=O)O`, the activity change, negative = cytotoxicity was -21.8% [at 8.39 µM].
Take `O=C[O][Al]([O]C=O)[O]C=O`: the compound was classed as inactive.
The same measure, in the same setting: as for `O=Cc1cc2ccccc2o1`, the entry is “inactive”.
In the case of `CN(C)CCOC(=O)C(c1ccccc1)C1(O)CCCC1` (stereo not given), the compound was classed as inactive.
On to `C=C(C)[C@@H]1CC=C(C)C(=O)C1`, for which the result was inactive.
As to `CC(=O)CCc1ccc(OC(C)=O)cc1`, the result was inactive.
Same read-out and setting: next, `O=C(O)c1cc2ccccc2nc1C(=O)O`: “inactive”.
Same read-out and setting: as for `COc1cc(OC)nc(O[C@H](C(=O)O)C(OC)(c2ccccc2)c2ccccc2)n1`, the entry is “inactive”.
Regarding `CCn1cc(C(=O)O)c(=O)c2cnc(N3CCCC3)nc21`, the activity change, negative = cytotoxicity was 1.71% [at 8.39 µM].
`CN(C)CCN(C)CCO`: the outcome was inactive.
As for `CC12CCC(C1)C(C)(C)C2O` (stereo not given), the compound was called inactive.
With `CCO[Si](CC)(OCC)OCC`, the call was inactive.
On the same count and under the same terms, as for `Fc1ccccc1`, the entry is “inactive”; as for `CC(N)CCCC(C)(C)O` (stereo not given), “inactive”.
As for `CC1OCCC1=O` (stereo not given), the compound was called inactive.
As to `CC1(C)O[C@H]2CC(=O)OC[C@]23[C@H]2CC[C@@]4(C)[C@H](c5ccoc5)OC(=O)[C@H]5O[C@]54[C@]2(C)C(=O)C[C@@H]13`, the call was inactive.
The same measure, in the same setting: as for `NCC1(Cc2noc(=O)[nH]2)CCCCC1`, the entry is “inactive”; as for `O=C(CCCl)NCCc1ccccc1`, “inactive”; as for `CCCCCCC1(C)CCC(=O)O1` (stereo not given), “inactive”.
Still for that read-out and setting: next, `O=C1OCCO1`: “inactive”.
Still for that read-out and setting: next, `OC1OCCOC1O` (stereo not given): “inactive”.
In the case of `CC(O)COC(C)(C)C` (stereo not given), the result was inactive.
As to `C=C(C)C1CC=C(C)C(=O)C1` (stereo not given), the call was inactive.
The same measure, in the same setting: as for `O=NN(CCCl)C(=O)NC1CCCCC1`, the entry is “inactive”.
Take `Cc1ccc(C(=O)O)cc1[N+](=O)[O-]`: the compound was classed as inactive.
Still for that read-out and setting: as for `C=CC(=O)CCCCC`, the entry is “inactive”; as for `COP(=O)(O)OP(=O)(O)OC`, “inactive”.
